Screening data from PubChem.
Sampled rows, rich in hits. Any-hit rate of the full collection: about 3%.
KLF5 inh: inhibitors of KLF5 expression. DLD-1 KLF5 promoter-luciferase reporter, luminescence. inhibition, % at 5 µM. actives 0.23% (n = 290,000). AID 1700;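 active = inhibition above a per-plate limit of that plate's mean compound inhibition plus 3 SD, cut at about 60% in these data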;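 also: 0% = DMSO wells and 100% = LY294002 at 200 µM; higher means less KLF5 promoter-driven luciferase light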
IEC-6 cytotox: kills IEC-6 intestinal cells in KLF5 counter-screen; IEC-6 cytotoxicity, luminescence viability; inhibition, % at 5 µM; actives 0.78% (n = 290,000); AID 1825; in the data active = inhibition above about 22%;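 also: 0% = plate median of test compound wells and 100% = cytotoxic reference compound wells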
CSC inhib: cancer stem cell inhibition. cancer stem cell-like cells viability, luminescence. inhibition, % at 7.5 µM. actives 1.1% (n = 300,000). AID 2717; in the data active = inhibition above about 75%; inconclusive = no clear call, values can overlap the other calls; tested in HMLE shEcad cells
SKKanGAS inh: SKKanGAS growth inhibition. S. pyogenes SKKanGAS, kanamycin growth, BacTiter-Glo, 6 h. inhibition, % at 7.5 µM. actives 1.3% (n = 300,000);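 active = mean replicate score, as percent of positive control median, at least 50; inconclusive = mean below 50 but one replicate at or above 50; inactive = mean and every replicate below 50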;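 also: strain carries kanamycin resistance gene driven by streptokinase promoter and grows in 40 µg/ml kanamycin; loss of luminescence reflects streptokinase promoter inhibition or plain growth inhibition; 0% = median of DMSO wells and 100% = positive control at its reference dose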
aSyn 5UTR inh: MLPCN primary screen, SNCA 5' untranslated region; inhibition, % (tested at 7.5 µM); actives 0.82% (n = 300,000); AID 1813; alpha-synuclein 5'UTR reporter, inhibitor activity; in the data active = inhibition above about 60%; inconclusive = no clear call, values can overlap the other calls;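 also: H4 neuroglioblastoma cells stably carrying SNCA 5'UTR luciferase fusion; 0% = DMSO wells and 100% = positive control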
Numbers without * were called inactive; ? = inconclusive; · = no result given; + = active, no number.

SMILES | KLF5 inh | IEC-6 cytotox | CSC inhib | SKKanGAS inh | aSyn 5UTR inh
Cc1ccc(SC2=C(Sc3ccc(C)cc3)C(=O)c3ccccc3C2=O)cc1 | -33.9 | 0.4 | 78.0* | 32.7 | -12.6
Oc1c(Cl)cc(Cl)cc1/C=C/c1ccc2cccc(O)c2n1 | -31.7 | -2.6 | 15.0 | 102.2* | -58.1
Cc1ccc(C2C=C(c3ccccc3OC(F)F)Nc3ncnn32)cc1 (centres undefined) | -16.1 | 0.5 | 24.0 | -1.8 | 1.2
COc1ccc(C(=O)Nc2cccc(/C=C/c3nc4ccccc4c(=O)[nH]3)c2)cc1 | -18.3 | 16.2 | 77.5* | 17.9 | 16.1
O=S(=O)(Cc1ccccc1)NCc1cccnc1 | 5.5 | 8.5 | · | -6.1 | 8.0
CS(=O)(=O)c1ccc(Sc2nc3ccccc3[nH]2)c([N+](=O)[O-])c1 | -67.9 | -1.3 | 5.9 | -2.6 | -8.0
O=C(NC(C(=O)N/N=C/c1cc([N+](=O)[O-])ccc1O)c1n[nH]c(=O)c2ccccc12)c1ccccc1 (centres undefined) | -16.8 | -2.7 | · | 87.2* | -4.0
NC(=O)CSc1ncc(-c2ccc([N+](=O)[O-])cc2)[nH]1 | -16.7 | 1.9 | -7.0 | 4.2 | -47.9
NC(=O)c1cc(C(=O)Cc2ccccc2)c[nH]1 | 5.8 | 6.8 | -4.9 | 92.3* | 12.0
COc1cc(CNCCc2c[nH]c3ccccc23)ccc1OCc1ccc(F)cc1 | -27.0 | 2.4 | + | 3.7 | 18.8
Cc1[nH]nc(-c2ccc(O)cc2O)c1Oc1ccccc1 | 2.0 | -1.6 | 51.0 | -8.0 | 3.9
C=CCn1cccc(/C=C/C(=O)c2ccc(C(C)(C)C)cc2)c1=S | -7.5 | -0.3 | 110.6* | -4.3 | -74.4
O=C(CC1SC(=Nc2ccccc2)N(CCc2ccccn2)C1=O)Nc1ccc(F)cc1 (centres undefined) | 0.1 | -1.9 | -0.4 | 1.4 | -0.7
Cc1cc(C)cc(C(=O)Nc2nnc(SCC(=O)N3CCCc4ccccc43)s2)c1 | -21.4 | -1.5 | 75.2* | 21.1 | 0.0
CC(C)=CCc1cc([C@@H]2COc3c(ccc4c3C=CC(C)(C)O4)C2)c(O)cc1O | · | · | -4.9 | 104.6* | 16.8
c1ccc2sc(Nc3nc4cc5c(cc4s3)OCO5)nc2c1 | -215.6 | -2.2 | -5.1 | -32.8 | -264.1
CC(C)C[C@H]1CN=C(Nc2ccccc2)N1CC1CCC(C(C)(C)C)CC1 (some centres undefined) | · | · | 78.6* | · | ·
O=C(/C=C/c1ccc(N2CCC(c3ccccc3)=N2)cc1)c1ccccc1 | -30.3 | 4.3 | 92.4* | -5.1 | -66.8
Cc1ccc(-n2c(-c3ccccc3)c[n+]3c2CCC3)cc1 | -2.3 | 3.6 | -1.1 | -1.8 | -31.8
CC(C)(C)c1ccc(OCCCCCCN2CCNCC2)cc1 | · | · | 63.9 | -2.6 | 0.1
CC(C)c1ccc(O)c(NC(=S)NC(=O)c2ccc3c(c2)OCO3)c1 | -132.6 | 2.5 | 22.5 | 60.3* | -124.0
CCN1CCN(c2ccc(S(=O)(=O)N3CCCCC3)cc2NC(=O)/C=C/c2ccc([N+](=O)[O-])cc2)CC1 | · | · | -1.5 | 3.9 | 6.4
CCCn1nc([N+](=O)[O-])c(C(C#N)c2nc3ccccc3s2)c(Cl)c1=O (centres undefined) | -12.3 | 2.8 | 98.3* | 4.1 | -52.8
O=C(CN1c2ccccc2Sc2ccccc21)NNC(=O)Nc1ccc(Cl)cc1 | -14.6 | 1.2 | · | 36.6 | 10.7
COc1ccc(/C(C)=N/NC(=O)C(NC(=O)c2ccccc2)c2n[nH]c(=O)c3ccccc23)c(OC)c1 (centres undefined) | 5.2 | -4.2 | -3.3 | -6.5 | 18.0
SMILES | KLF5 inh | IEC-6 cytotox | CSC inhib | SKKanGAS inh | aSyn 5UTR inh
CCCCN(C)CCNC(=O)CN1C(=O)CSc2ccc(S(=O)(=O)N3CCCC3)cc21 | -4.0 | -4.3 | -13.4 | 0.8 | -7.1
COc1cccc(NC(=O)Nc2nc(SC(C)(C)C)ns2)c1 | -62.7 | 7.7 | 95.6* | 54.6* | -130.1
CCC(=O)N1N=C(c2c(O)n(C)c(=O)n(C)c2=O)CC1c1ccccc1 (centres undefined) | 36.3 | 5.1 | 8.5 | 75.1* | 8.4
CCOC(=O)C1=C(C)N=c2s/c(=C/c3ccc(OCC(=O)O)c(OC)c3)c(=O)n2C1c1ccc(Cl)cc1 (centres undefined) | · | · | 20.6 | 51.6* | 8.5
c1ccc(-c2cn3nc(-c4ccccc4)cnc3n2)cc1 | -46.8 | -6.8 | 0.3 | · | ·
CNC(=O)c1cc(NC(=O)CCn2nc(-c3ccc(C)cc3)c3ccccc3c2=O)ccc1OC | -13.5 | 2.0 | -4.7 | 2.0 | 12.7
O=c1c2ccccc2sn1-c1cc(S(=O)(=O)N2CCOCC2)ccc1N1CCCC1 | -42.1 | 0.8 | 17.4 | 85.5* | -8.9
COc1ccccc1NC(=O)N[C@@H](Cc1c[nH]c2ccccc12)C(=O)NN | -42.7 | -2.4 | -10.5 | 8.0 | -7.9
COc1ccc(S(=O)(=O)NCc2ccncc2)cc1NC(=O)c1ccccc1F | · | · | 3.3 | · | ·
CC1(C(=O)NC(=S)NNC(=O)c2ccncc2)CCCCC1 | -0.4 | 1.9 | 0.6 | 54.5* | 29.5
CS(=O)(=O)c1ccc(Sc2nc3ccccc3s2)c([N+](=O)[O-])c1 | 1.4 | -2.6 | · | -2.9 | -41.7
COc1ccc(/C=C2\Sc3ccc(C(=O)NC4CC4)cc3N(C)C2=O)cc1OC | -17.0 | 2.1 | 11.5 | 70.3* | 11.8
COc1ccccc1C(=O)NNC(=O)C(=O)Nc1cccc(Cl)c1C | -28.0 | 6.6 | 11.3 | 53.0* | 0.0
Cc1ccc(O)c(NC(=O)c2cc([N+](=O)[O-])ccc2Cl)c1 | 6.1 | -11.3 | 20.8 | -10.7 | -62.0
CC1(C)Cc2c(C#N)c(NC3CCCCC3)nc(-c3ccco3)c2CO1 | -3.7 | -2.7 | 77.4* | 8.6 | -7.1
Cc1cccc(CN2CCCC(C(=O)c3ccc4c5c(cccc35)CC4)C2)n1 (centres undefined) | -32.3 | -2.4 | 6.7 | 65.0* | 4.8
COc1ccc(NC(=O)c2cccnc2Nc2ccc(OC)cc2)cc1 | 6.7 | 4.5 | 3.5 | -1.8 | 6.5
CCC(c1nnnn1Cc1ccco1)N1CCN(c2cc(Cl)ccc2C)CC1 (centres undefined) | 8.2 | 6.0 | 94.3* | 7.3 | 32.8
O=C(COC(=O)/C=C/c1cccs1)Nc1ccc2ccccc2c1 | -20.9 | 1.1 | 13.7 | -0.3 | 1.0
O=C(C1CCC(C(=O)N2CCc3ccccc32)CC1)N1CCc2ccccc21 (centres undefined) | -32.0 | 3.3 | 10.0 | 8.6 | 10.9
Cc1ccc(-c2nc(Nc3cccc(O)c3)c3ccccc3n2)cc1 | -24.9 | -1.7 | 111.7* | 20.0 | 13.3
CC(=O)N1CCC(N(CCN2CCOCC2)C(=S)Nc2ccccc2C)CC1 | 0.7 | -4.0 | -13.8 | 4.7 | -11.4
COc1cc(OC)cc(-c2c(-c3cccs3)c3cc(-c4ccc5c(c4)OCO5)ccc3n2C)c1 | · | · | 12.9 | · | ·
